In ChEMBL document CHEMBL1961873, “Compounds: GSK PKIS; Assays: Nanosyn kinase panel” (2012) one finds inhibition data, which are given here for 17 compounds.

Assay [1] has as its target Ribosomal protein S6 kinase alpha-6 (Homo sapiens) (UniProt Q9UK32). As to conditions: at 1 µM.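 Note: each value is a mean inhibition of RSK4 from a GSK PKIS panel screen.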
The target in assay [2] is T1, Serine/threonine-protein kinase Sgk1 (Homo sapiens) (UniProt O00141).
T1 sequence (whole entry): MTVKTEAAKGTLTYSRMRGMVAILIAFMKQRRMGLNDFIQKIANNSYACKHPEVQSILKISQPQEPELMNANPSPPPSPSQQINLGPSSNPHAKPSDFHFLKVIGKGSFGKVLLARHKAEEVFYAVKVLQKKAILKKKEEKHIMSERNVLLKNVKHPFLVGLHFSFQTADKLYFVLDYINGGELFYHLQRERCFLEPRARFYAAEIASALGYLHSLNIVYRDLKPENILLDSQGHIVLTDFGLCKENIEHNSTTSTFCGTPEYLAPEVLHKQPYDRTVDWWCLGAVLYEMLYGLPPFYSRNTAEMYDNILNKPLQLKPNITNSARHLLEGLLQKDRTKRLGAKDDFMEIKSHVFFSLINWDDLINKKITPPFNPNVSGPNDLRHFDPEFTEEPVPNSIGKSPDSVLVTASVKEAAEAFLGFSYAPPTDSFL
As to conditions: at 0.1 µM.

Assay [3] has as its target T1, Serine/threonine-protein kinase Sgk1 (Homo sapiens). The conditions noted are these: at 1 µM.
For assay [4], the target named is T2, Serine/threonine-protein kinase Sgk2 (Homo sapiens) (UniProt Q9HBY8).
T2 sequence (whole entry): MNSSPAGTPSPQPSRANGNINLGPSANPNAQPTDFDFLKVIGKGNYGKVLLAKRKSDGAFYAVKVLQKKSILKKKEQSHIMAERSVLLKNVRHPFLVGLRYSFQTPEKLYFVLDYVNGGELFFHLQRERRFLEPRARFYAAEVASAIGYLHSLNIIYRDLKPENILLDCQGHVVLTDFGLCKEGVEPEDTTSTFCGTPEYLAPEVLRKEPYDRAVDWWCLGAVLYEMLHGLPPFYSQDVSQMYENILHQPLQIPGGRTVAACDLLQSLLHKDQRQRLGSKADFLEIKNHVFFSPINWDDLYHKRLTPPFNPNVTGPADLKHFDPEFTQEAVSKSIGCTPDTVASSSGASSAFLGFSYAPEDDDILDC
As to conditions: at 0.1 µM.

The target in assay [5] is T2, Serine/threonine-protein kinase Sgk2 (Homo sapiens). The conditions noted are these: at 1 µM.
In assay [6] the target is T3, Serine/threonine-protein kinase Sgk3 (Homo sapiens) (UniProt Q96BR1).
T3 sequence (whole entry): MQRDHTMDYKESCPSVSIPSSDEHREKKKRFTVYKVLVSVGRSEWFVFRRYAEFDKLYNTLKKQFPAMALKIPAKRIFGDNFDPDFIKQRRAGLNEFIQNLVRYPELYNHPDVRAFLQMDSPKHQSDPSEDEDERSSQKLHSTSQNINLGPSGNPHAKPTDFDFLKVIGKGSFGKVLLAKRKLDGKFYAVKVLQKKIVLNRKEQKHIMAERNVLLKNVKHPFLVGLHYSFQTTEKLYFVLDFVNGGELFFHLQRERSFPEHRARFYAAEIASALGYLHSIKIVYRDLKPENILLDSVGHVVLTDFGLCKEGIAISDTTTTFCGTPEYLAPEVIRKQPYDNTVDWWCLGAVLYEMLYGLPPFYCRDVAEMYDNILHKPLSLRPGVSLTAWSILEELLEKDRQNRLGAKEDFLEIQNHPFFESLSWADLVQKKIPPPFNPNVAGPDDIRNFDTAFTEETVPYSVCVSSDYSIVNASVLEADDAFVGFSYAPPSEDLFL
As to conditions: at 0.1 µM.

Assay [7] concerns the target T3, Serine/threonine-protein kinase Sgk3 (Homo sapiens). The conditions noted are these: at 1 µM.
The target of assay [8] is 5'-AMP-activated protein kinase catalytic subunit alpha-1 (Homo sapiens) (UniProt Q13131). The conditions noted are these: at 0.1 µM.
5'-AMP-activated protein kinase catalytic subunit alpha-1 (Homo sapiens), sequence (Q13131 whole entry, looked up): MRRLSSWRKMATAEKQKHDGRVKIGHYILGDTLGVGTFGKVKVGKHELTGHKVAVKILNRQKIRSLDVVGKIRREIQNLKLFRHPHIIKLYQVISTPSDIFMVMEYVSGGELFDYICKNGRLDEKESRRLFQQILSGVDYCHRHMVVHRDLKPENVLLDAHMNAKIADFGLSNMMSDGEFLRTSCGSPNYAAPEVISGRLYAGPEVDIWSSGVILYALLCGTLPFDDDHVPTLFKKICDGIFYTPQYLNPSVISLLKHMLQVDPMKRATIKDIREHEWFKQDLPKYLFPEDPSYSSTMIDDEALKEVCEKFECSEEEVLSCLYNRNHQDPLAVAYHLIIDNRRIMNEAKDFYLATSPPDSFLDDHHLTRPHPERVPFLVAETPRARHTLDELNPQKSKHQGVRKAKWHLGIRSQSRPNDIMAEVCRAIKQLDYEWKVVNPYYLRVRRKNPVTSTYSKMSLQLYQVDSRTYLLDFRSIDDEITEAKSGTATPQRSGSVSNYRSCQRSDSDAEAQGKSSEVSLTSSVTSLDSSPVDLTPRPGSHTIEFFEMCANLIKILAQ
The target is the same in assay [9]. As to conditions: at 1 µM.
In assay [10] the target is 5'-AMP-activated protein kinase catalytic subunit alpha-2 (Homo sapiens) (UniProt P54646). As to conditions: at 0.1 µM.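 Note: mean inhibition measured on the AMPK complex of alpha2, beta1 and gamma1 subunits.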
5'-AMP-activated protein kinase catalytic subunit alpha-2 (Homo sapiens), sequence (P54646 whole entry, looked up): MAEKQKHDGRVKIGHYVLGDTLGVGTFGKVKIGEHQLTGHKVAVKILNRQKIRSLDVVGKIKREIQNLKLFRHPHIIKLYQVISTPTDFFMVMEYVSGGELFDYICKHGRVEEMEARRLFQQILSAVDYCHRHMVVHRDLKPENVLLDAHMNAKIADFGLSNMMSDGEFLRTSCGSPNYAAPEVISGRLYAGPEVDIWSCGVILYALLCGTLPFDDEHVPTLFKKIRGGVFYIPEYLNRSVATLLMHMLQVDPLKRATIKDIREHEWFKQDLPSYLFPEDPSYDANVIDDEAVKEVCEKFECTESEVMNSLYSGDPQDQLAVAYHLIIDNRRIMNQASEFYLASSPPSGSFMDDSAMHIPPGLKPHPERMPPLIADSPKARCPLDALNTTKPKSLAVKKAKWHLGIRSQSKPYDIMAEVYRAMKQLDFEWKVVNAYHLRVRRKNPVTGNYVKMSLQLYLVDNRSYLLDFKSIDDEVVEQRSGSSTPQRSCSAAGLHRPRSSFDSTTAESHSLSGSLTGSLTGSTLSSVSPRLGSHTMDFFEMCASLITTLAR

Ribosomal protein S6 kinase alpha-6 (Homo sapiens), sequence (Q9UK32 whole entry): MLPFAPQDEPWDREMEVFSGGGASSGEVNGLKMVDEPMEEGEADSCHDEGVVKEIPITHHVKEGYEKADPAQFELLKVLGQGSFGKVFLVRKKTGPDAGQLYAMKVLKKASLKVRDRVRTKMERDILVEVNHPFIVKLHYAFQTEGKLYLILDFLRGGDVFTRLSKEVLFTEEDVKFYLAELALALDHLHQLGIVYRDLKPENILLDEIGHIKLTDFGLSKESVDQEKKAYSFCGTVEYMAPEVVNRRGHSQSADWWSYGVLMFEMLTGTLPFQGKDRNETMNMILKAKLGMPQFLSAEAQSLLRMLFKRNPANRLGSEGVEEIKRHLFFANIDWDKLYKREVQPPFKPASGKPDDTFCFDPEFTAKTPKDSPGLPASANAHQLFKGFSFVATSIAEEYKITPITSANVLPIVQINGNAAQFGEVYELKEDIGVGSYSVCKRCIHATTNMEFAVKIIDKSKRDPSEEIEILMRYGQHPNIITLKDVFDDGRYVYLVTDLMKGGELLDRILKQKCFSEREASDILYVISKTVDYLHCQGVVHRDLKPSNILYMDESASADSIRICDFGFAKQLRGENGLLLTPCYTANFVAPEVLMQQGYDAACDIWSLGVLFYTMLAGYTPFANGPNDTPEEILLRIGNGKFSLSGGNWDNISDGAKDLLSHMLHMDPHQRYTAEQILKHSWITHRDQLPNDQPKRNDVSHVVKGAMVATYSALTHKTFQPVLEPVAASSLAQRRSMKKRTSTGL

In the case of `CCCN(CCS(C)(=O)=O)Cc1ccc(-c2ccc3ncnc(Nc4ccc(OCc5cccc(F)c5)c(Cl)c4)c3c2)o1`, the inhibition (as a rule, the drop in the measured response relative to a control, in per cent) was 0.41% in [1]; 0.88% in [2]; 2.15% in assay [3]; 0.16% in assay [4]; -0.86% in assay [5]; 2.21% in [6]. The inhibition in [7] is 1.28%; in [8], 0.05%; in assay [9] it was 1.68%; in assay [10], 2.47%.
For `Clc1ccc(-c2nn3ncccc3c2-c2ccnc(Nc3ccccc3)n2)cc1`, the inhibition came to 1.59% in [1]; 3.14% in assay [2]; 1.09% in assay [3]; 1.58% in [4]; 0.53% in [5]; 1.92% in assay [6]. For the same compound, the inhibition in assay [7] is -1.01%; in assay [8], 0.45%; in assay [9], 0.54%; in assay [10] it was 1.86%.
As to `CCNC(=O)O[C@H]1CN[C@H](C#Cc2cc3ncnc(Nc4ccc(OCc5cccc(F)c5)c(Cl)c4)c3s2)C1`, the inhibition in assay [1] is 2.88%; in assay [2], 2.25%; in [3], -0.58%; in assay [4] it was 8.05%; in [5] it was 5.53%; in [6], 4.38%. The inhibition was -0.29% in assay [7], 2.46% in [8], 2.35% in [9] and 0.44% in [10].
With `COc1ccc2c(-c3ccnc(Nc4cccc(OC(F)(F)F)c4)n3)cnn2n1`, the inhibition in [1] amounted to 3.03%; in [2] it was 3.35%; in assay [3], 2.06%; in assay [4], 6.82%; in assay [5], 9.02%; in assay [6], 5.66%. Also, the inhibition in assay [7] is 4.44%; in assay [8], 4.09%; in [9], 7.03%; in assay [10] it was -7%.
As to `Nc1ncc(-c2cccc(S(N)(=O)=O)c2)c2scc(-c3ccc(F)c(Cl)c3)c12`, the inhibition in assay [1] was 3.24%; in [2], 2.77%; in assay [3] it was 2.35%; in [4] it was -0.69%; in [5] it was 4.55%; in [6] it was 3.54%. In addition, the inhibition in [7] was found to be 0.56%; in assay [8], 3.66%; in assay [9] it was 4.69%; in assay [10], 0.92%.
As for `Cc1ccc(O)cc1Nc1ccnc2cc(-c3ccccn3)ccc12`, the inhibition in assay [1] amounted to 1.1%; in assay [2], 3.35%; in assay [3], 0.75%; in assay [4], 4.28%; in assay [5] it was 0.49%; in assay [6], 4.38%. Also, the inhibition stood at 1.94% in [7], 4.22% in [8], 4.05% in assay [9] and 1.74% in [10].
Consider `FC(F)(F)c1cccc(-c2nn3ncccc3c2-c2ccnc(Nc3ccc4c(c3)OCCO4)n2)c1`, for which the inhibition in assay [1] was 2.56%; in [2], 1.35%; in assay [3], 1.1%; in assay [4], -3.49%; in [5], 0.76%; in assay [6] it was 5.14%. Also, the inhibition was 1.47% in assay [7], 1.41% in [8], 0.35% in assay [9] and 0.93% in assay [10].
Consider `CC(=O)Nc1cccc(C#Cc2cncnc2Nc2ccc(OCc3cccc(F)c3)c(Cl)c2)c1`, for which the inhibition in assay [1] was 1.39%; in [2], 3.01%; in assay [3], 2.43%; in assay [4] it was -0.35%; in assay [5], 2.06%; in assay [6] it was 2.61%. In addition, the inhibition is -0.92% in assay [7], 1.72% in assay [8], -0.52% in assay [9] and 2.44% in assay [10].
As for `COc1cc2ncn(-c3cc(OCc4ccccc4C(F)(F)F)c(C(=O)N(C)C)s3)c2cc1OC`, the inhibition in assay [1] was 0.1%; in assay [2] it was 0.62%; in assay [3], 1.02%; in [4], 1.9%; in [5], -0.51%; in [6], 0.08%. The inhibition in assay [7] is -0.88%; in assay [8] it was -0.68%; in assay [9] it was -0.02%; in assay [10], -0.26%.
Take `CCn1cc(-c2ccnc3[nH]ccc23)c(-c2cccc(NC(=O)Nc3ccc(OCc4ccccc4)cc3)c2)n1`: the inhibition in [1] was -1.2%; in assay [2], 0.59%; in assay [3] it was -1.2%; in assay [4] it was -1.32%; in assay [5] it was -1.47%; in [6], -0.3%. Also, the inhibition was -0.15% in assay [7], 1.13% in assay [8], 1.82% in assay [9] and 0.63% in assay [10].
Take `CCOc1ccc2c(-c3ccnc(Nc4cccc(C(F)(F)F)c4)n3)cnn2n1`: the inhibition in [1] is -0.99%; in [2] it was 1.25%; in assay [3] it was 0.13%; in assay [4] it was 2.25%; in assay [5], 0.87%; in [6] it was 0.95%. For the same compound, the inhibition in assay [7] came out at 2.4%; in assay [8], 2.48%; in [9], 2.09%; in [10], 0.22%.
For the compound `Nc1nc(-c2ccc(F)cc2)c(-c2ccc3ncccc3n2)s1`, the inhibition in assay [1] came out at 3.36%; in assay [2] it was 2.87%; in assay [3] it was 4.24%; in assay [4], 4.24%; in assay [5], 4.34%; in assay [6] it was 4.05%. In addition, the inhibition in assay [7] worked out at 3.66%; in assay [8] it was 3.33%; in [9], 5.29%; in [10] it was 1.85%.
Take `COc1cc(N2CCN(C(C)C)CC2)ccc1Nc1nc(Nc2ccc(F)cc2C(N)=O)c2cc[nH]c2n1`: the inhibition in assay [1] was 54.8%; in [2], -0.27%; in assay [3], 1.48%; in assay [4], 3.52%; in assay [5] it was -3.53%; in assay [6], 0.95%. Also, the inhibition came to 0.42% in assay [7], 6.33% in [8], 33.5% in assay [9] and 6.34% in assay [10].
`c1ccc(COc2ccc(Nc3ncnc4ccc(-c5ccco5)cc34)cc2)cc1`: the inhibition is -0.53% in assay [1]; 1.43% in assay [2]; 0.51% in [3]; -1.79% in assay [4]; 2.2% in assay [5]; -0.56% in assay [6]. The inhibition was 0.58% in assay [7], 0.67% in [8], 2.29% in assay [9] and -2.52% in [10].
Take `COC(=O)c1sc(-n2cnc3cc(OC)c(OC)cc32)cc1OCc1ccccc1C(F)(F)F`: the inhibition in assay [1] was 1.66%; in assay [2], 2.5%; in [3], 4.04%; in assay [4], 1.44%; in assay [5], 1.94%; in [6], 2.58%. The inhibition in assay [7] was 1.46%; in assay [8], 3.84%; in [9] it was 8.18%; in assay [10], -0.41%.
Regarding `c1cc(-c2cnn3nc(N4CCOCC4)ccc23)nc(NC2CC2)n1`, the inhibition in assay [1] was 10.5%; in assay [2] it was 2.27%; in [3] it was 3.4%; in assay [4], 9.24%; in assay [5], 9.02%; in assay [6] it was 4.38%. Besides, the inhibition in assay [7] was 2.23%; in assay [8] it was 4.11%; in assay [9], 6.88%; in [10], -0.07%.
Turning to `CNC(=O)c1cncc(/C=C/c2ccccc2Cl)c1`, the inhibition in assay [1] was determined as 0.65%; in assay [2], 0.52%; in [3], 3.45%; in [4], 3.22%; in assay [5] it was 1.73%; in assay [6], 2.89%. The inhibition in assay [7] was 3.36%; in [8], 1.03%; in assay [9], 2.25%; in assay [10], -2.07%.
